Consider 13 molecules from PubChem BioAssay (NCI).

Each structure is given as a SMILES string. Where “and” joins values, the source holds several entries; their conditions need not be identical. Equal values may be shown once. The panel holds about 83,000 compounds, 20% with a hit somewhere; the sample as a whole holds those more often.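 Single-concentration screen, 48 h exposure, 96-well plates. Endpoint: percent growth. Below 10 = active.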 Calls of active or inactive are those of the source.

This experiment relates to HL-60(TB) leukemia. In words: NCI-60 one-dose screen, 48 h (100 = growth as untreated, 0 = no growth, -100 = all killed). Conditions: 10 µM unless noted.
With `COc1ccc(CCC2c3c(cc4c(c3OC)OCO4)CCN2C)cc1` (stereo not drawn), the growth is -37.5% (active).

Take `COc1ccc(C2(SCCNCc3cc(N(C)C)ccn3)c3ccccc3C=Cc3ccccc32)cc1`: the growth was -21.8% (active).

Consider `NS(=O)(=O)c1ccc(N2N=C(c3ccc(NC(=O)Nc4ccccc4)cc3)CC2c2ccc(Br)cc2)cc1` (stereo not drawn), for which the growth is -4.8% (active).

Turning to `C#CCOc1ccc(/C=N/Nc2nc(-c3cc4cc(OC)ccc4oc3=O)cs2)cc1OC`, the growth was 76.1% (inactive).

In the case of `Cc1ccc(-c2nc(C#N)c(S(=O)(=O)N3CCN(S(=O)(=O)c4ccc(Cl)cc4)CC3)o2)cc1`, the growth was 79.9% (inactive).

In the case of `O=C(Nc1ccc(I)cc1F)c1cc(-c2ccc(F)cc2F)ccc1O`, the growth is -30.4% (active).

With `CC(=O)Nc1ccc(-n2cnc3cc(-c4ccc(O)cc4)ccc32)cc1C(F)(F)F`, the growth is 4.45% (active).

As to `O=C(O)c1cccc(-c2ccc(/C=N/NC(=O)c3[nH]c4ccc(Br)cc4c3-c3ccccc3)o2)c1`, the growth is 88.5% (inactive).

For `O=C(Nc1ccccc1)N1CCN(c2cc(-c3cn(-c4ccccc4)nc3-c3cccc(O)c3)ccn2)CC1`, the growth was 23.3% (inactive).

Take `O=C(c1ccc(Cl)cc1)C1[C@H](c2ccccc2Br)[C@@H](c2ccccc2)NC12C(=O)Nc1ccccc12` (stereo partly drawn): the growth was -2.22% (active).

As for `CC(=O)Oc1ccccc1C(=O)[Se]CC(=O)Nc1cccc(C(F)(F)F)c1`, the growth is -14.9% (active).

`COc1ccc(NC(=O)[C@@H](N)Cc2ccccc2)cc1C(=O)Nc1cccc(C2CC(=O)c3c(cc(OC)c(OC)c3OC)O2)c1` (stereo partly drawn): the growth is 1.01% (active).

As for `O=C(CCl)Nc1ccc(C(=O)/C=C/c2cc3ccccc3nc2Cl)cc1`, the growth is -17.4% (active) and 30.5% (inactive).
